Some test systems named below: SR leukemia; RPMI-8226 leukemia; OVCAR-8 ovarian; OVCAR-5 ovarian; OVCAR-4 ovarian; SK-OV-3 ovarian; IGROV1 ovarian; OVCAR-3 ovarian; HS 578T breast; NCI/ADR-RES ovarian.
Experiment in all cases: NCI-60 one-dose screen, 48 h (100 = growth as untreated, 0 = no growth, -100 = all killed)
Holding throughout (conditions): 10 µM unless noted

Compounds without any hit were thinned out: in the full panel of roughly 83,000, 20% have a hit.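 In brief: 96-well plates, 48 h treatment, single concentration, percent growth endpoint.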 A number with no mark means an inactive call. Activity calls are given as the source filed them. Rule for the calls: active = growth percent below 10; inactive = the rest.

As to `C#CCn1c(C)cc(C)c(C#N)c1=O`, the growth in the assay on SR leukemia was 101%; in the assay on RPMI-8226 leukemia, 103%; with OVCAR-8 ovarian, 103%; in the assay on OVCAR-5 ovarian, 99.9%; with OVCAR-4 ovarian, 105%; with SK-OV-3 ovarian it was 118%. Further, the growth in the assay with IGROV1 ovarian was 103%; in the assay on OVCAR-3 ovarian, 112%; in the assay with HS 578T breast, 103%; in the assay on NCI/ADR-RES ovarian it was 106%.
Regarding `Fc1ccc2c(c1)c(-c1nc(-c3c[nH]c4ncccc34)cs1)cn2CCCN1CCCCC1`, the growth is -34.7% (active) in the assay with SR leukemia; -21.1% (active) in the assay with RPMI-8226 leukemia; 76.9% in the assay on OVCAR-8 ovarian; 88.3% in the assay with OVCAR-5 ovarian; 70.6% in the assay on OVCAR-4 ovarian; 94.4% in the assay with SK-OV-3 ovarian. The growth was 45.7% in the assay with IGROV1 ovarian, 61.7% with OVCAR-3 ovarian, 75.1% in the assay with HS 578T breast and 74.1% in the assay with NCI/ADR-RES ovarian.
Consider `C=C(C)[C@@H]1CC[C@]2(C)CC[C@]3(C)[C@H](CC[C@@H]4[C@@]5(C)CCCNC(C)(C)[C@@H]5CC[C@]43C)[C@@H]12`, for which the growth in the assay with SR leukemia is 1.2% (active); in the assay with RPMI-8226 leukemia it was 30.1%; in the assay on OVCAR-8 ovarian, 84.1%; in the assay with OVCAR-5 ovarian, 107%; with OVCAR-4 ovarian it was 94.5%; with SK-OV-3 ovarian, 113%. Also, the growth was 94% with IGROV1 ovarian, 76.2% in the assay with OVCAR-3 ovarian, 101% in the assay on HS 578T breast and 97.3% with NCI/ADR-RES ovarian.
As to `N#Cc1c(-c2ccco2)nc2c(c(-c3ccccc3)nn2-c2ccccc2)c1-c1ccc(O)cc1`, the growth with SR leukemia was 19.7%; with RPMI-8226 leukemia it was 55.3%; in the assay with OVCAR-8 ovarian, 55.2%; in the assay with OVCAR-5 ovarian, 93.4%; in the assay on OVCAR-4 ovarian, 77.7%; in the assay with SK-OV-3 ovarian, 46.4%. Further, the growth with IGROV1 ovarian is 84.2%; in the assay on OVCAR-3 ovarian, 86%; in the assay with HS 578T breast it was 53.8%; in the assay on NCI/ADR-RES ovarian, 76.4%.
`COc1cc2nc(Cl)nc(Nc3cccc(C(=O)/C=C/c4ccc(Br)cc4)c3)c2cc1OC`: the growth with SR leukemia is 14.7%; in the assay on RPMI-8226 leukemia it was -2.21% (active); in the assay with OVCAR-8 ovarian, 84.7%; with OVCAR-5 ovarian it was 102%; with OVCAR-4 ovarian it was 93%; in the assay with SK-OV-3 ovarian it was 96.7%. For the same compound, the growth in the assay on IGROV1 ovarian is 86.8%; in the assay with OVCAR-3 ovarian it was 88.6%; in the assay with HS 578T breast, 98.4%; in the assay with NCI/ADR-RES ovarian, 92.2%.
With `COc1ccc(C(=O)c2ccc(C)cc2)c(OC)c1OC`, the growth in the assay with SR leukemia was 56.6%; with RPMI-8226 leukemia it was 88.7%; in the assay with OVCAR-8 ovarian, 90.4%; in the assay on OVCAR-5 ovarian, 93%; in the assay on OVCAR-4 ovarian, 99.7%; in the assay with SK-OV-3 ovarian it was 79.3%. Besides, the growth is 71.6% in the assay on IGROV1 ovarian, 66.7% in the assay with OVCAR-3 ovarian, 86.9% with HS 578T breast and 45.2% in the assay on NCI/ADR-RES ovarian.
Regarding `Cc1ccc(-c2nc([P+](c3ccccc3)(c3ccccc3)c3ccccc3)c(N3C[C@H]4C[C@H](C3)c3cccc(=O)n3C4)o2)cc1`, the growth was 87.9% in the assay on SR leukemia; 11.5% in the assay on RPMI-8226 leukemia; 86.6% in the assay on OVCAR-8 ovarian; 105% in the assay on OVCAR-5 ovarian; 77.3% in the assay with OVCAR-4 ovarian; 123% in the assay with SK-OV-3 ovarian. The growth in the assay on IGROV1 ovarian is 46.4%; with OVCAR-3 ovarian, 54%; with HS 578T breast, 94.4%; in the assay with NCI/ADR-RES ovarian it was 94.9%.
On to `CC(C)/C=C/CC[C@](C)(O)[C@H]1CC[C@]2(C)[C@@H]1CC[C@@H]1[C@@]3(C)C/C(=C/c4cccc(C(F)(F)F)c4)C(=O)C(C)(C)[C@@H]3CC[C@]12C`, for which the growth is 82.6% in the assay with SR leukemia; 95.4% with RPMI-8226 leukemia; 87.6% in the assay on OVCAR-8 ovarian; 107% with OVCAR-5 ovarian; 87.2% with OVCAR-4 ovarian; 103% in the assay with SK-OV-3 ovarian. Besides, the growth in the assay on IGROV1 ovarian is 104%; in the assay with OVCAR-3 ovarian, 93.8%; in the assay with HS 578T breast, 99.7%; in the assay on NCI/ADR-RES ovarian it was 97.8%.
Take `CCN1CCN(c2nc(C)cc(N(CCCNc3ccnc4cc(Cl)ccc34)Cc3ccco3)n2)CC1`: the growth with SR leukemia is -16.5% (active); with RPMI-8226 leukemia, 8.04% (active); with OVCAR-8 ovarian it was 58.5%; with OVCAR-5 ovarian, 79.7%; with OVCAR-4 ovarian, 59.7%; in the assay with SK-OV-3 ovarian, 97.2%. For the same compound, the growth is 51.2% in the assay with IGROV1 ovarian, 53% in the assay with OVCAR-3 ovarian, 70.3% in the assay on HS 578T breast and 55.8% with NCI/ADR-RES ovarian.
Regarding `COC(=O)[C@]12CC[C@@H](C)[C@H](C)[C@@H]1C1=CC(=O)[C@@H]3[C@@]4(C)C[C@@H](O)[C@H](O)[C@@]5(C)COC(=C45)C[C@@]3(C)[C@]1(C)CC2`, the growth in the assay with SR leukemia is 7.5% (active); with RPMI-8226 leukemia, 51.2%; in the assay with OVCAR-8 ovarian, 61.4%; with OVCAR-5 ovarian it was 95.9%; with OVCAR-4 ovarian it was 63%; in the assay with SK-OV-3 ovarian, 83.9%. In addition, the growth is 47.6% in the assay with IGROV1 ovarian, 48.3% in the assay on OVCAR-3 ovarian, 49.7% in the assay with HS 578T breast and 20.8% in the assay on NCI/ADR-RES ovarian.
Turning to `Cc1ccc(N(CC(=O)Nc2ccc(S(=O)(=O)N3CCC(N4CCCC4)CC3)cc2)S(=O)(=O)c2ccc(Cl)cc2)cc1`, the growth was -29.5% (active) in the assay on SR leukemia; -3.71% (active) with RPMI-8226 leukemia; 55.2% with OVCAR-8 ovarian; 88% in the assay on OVCAR-5 ovarian; 49.2% in the assay with OVCAR-4 ovarian; 96.9% in the assay on SK-OV-3 ovarian. Besides, the growth was 51% with IGROV1 ovarian, -22.4% (active) in the assay with OVCAR-3 ovarian, 66% in the assay with HS 578T breast and 70.2% with NCI/ADR-RES ovarian.
`CCN1CCN(C(=O)[C@]23CCC(C)(C)C[C@@H]2C2=CC[C@@H]4[C@@]5(C)C/C(=C/c6cccnc6)C(=O)C(C)(C)[C@@H]5CC[C@@]4(C)[C@]2(C)CC3)CC1`: the growth in the assay on SR leukemia was 4.78% (active); with RPMI-8226 leukemia, 5.88% (active); in the assay on OVCAR-8 ovarian, 27.1%; with OVCAR-5 ovarian, 83.8%; in the assay on OVCAR-4 ovarian it was 7.28% (active); in the assay on SK-OV-3 ovarian, 56%. The growth in the assay with IGROV1 ovarian is 51.6%; in the assay with OVCAR-3 ovarian it was 28.6%; in the assay with HS 578T breast, 54.6%; with NCI/ADR-RES ovarian it was 8.32% (active).
With `Cc1ccsc1-c1ccc2c(c1)COC2(CCCN(C)C)c1ccc(F)cc1` (stereo not given), the growth was -4.74% (active) in the assay with SR leukemia; 19% in the assay on RPMI-8226 leukemia; 71.9% in the assay on OVCAR-8 ovarian; 72.1% in the assay on OVCAR-5 ovarian; 54.4% with OVCAR-4 ovarian; 79.1% in the assay with SK-OV-3 ovarian. Also, the growth in the assay with IGROV1 ovarian was 26.6%; in the assay on OVCAR-3 ovarian, 67.2%; with HS 578T breast, 49%; in the assay on NCI/ADR-RES ovarian it was 72.4%.

The record behind these values is PubChem BioAssay (NCI).
